The values below come from PubChem BioAssay AID588405 (Sanford-Burnham Center for Chemical Genomics, 2011).

“And” between values parts separate entries of the source, which are not always exact repeats. Identical values can stand only once. Out of some 360,000 compounds screened, about 6,200 (1.7%) were called active.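 The calls were made as follows: active = inhibition of at least 50% at 20 µM; inactive = the rest.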 For the sample, actives were picked, then their nearest neighbours and some compounds at random. A structure can be active in one record and inactive in another.

What is called inhibition is the relative decrease from the control value, in per cent.

A short description of this experiment: inhibition of PEG-3 promoter activity – cell-based, HeLa, luciferase luminescence, primary screen (AID 588405). Conditions: HeLa PEG-Prom luciferase reporter, overnight, at 20 µM, stronger effect = higher value. (In general: Reporter assays use an easily measured gene product as a stand-in for the process of interest.)
For the compound `Cc1cccc(C)c1Cn1c(C)c(C(=O)NCc2cccc(Cl)c2)sc1=O`, the inhibition was 0.34% (inactive).
With `COc1cc(Cn2c3ccc(NC(=O)CC(C)c4ccccc4)cc3c(=O)n2C)ccc1F` (centres undefined), the inhibition is 12.9% (inactive).
Take `Nc1nc(CSc2nnnn2-c2ccccc2)nc(Nc2ccccc2)n1`: the inhibition is 6.46% (inactive).
In the case of `CCNC(=O)C1(C)CCCN(Cc2noc(-c3ccccc3OC)n2)C1` (centres undefined), the inhibition was 2.68% (inactive).
For `COc1ccc(C(C#N)=C2C=CC(=NO)c3ccccc32)cc1`, the inhibition is -114% (inactive).
Take `O=C(NCc1cccc(C(F)(F)F)c1)c1ccc2sc(COCCO)nc2c1`: the inhibition is -51.8% (inactive).
Consider `CCCNC(=O)C1(C)CCN(Cc2csc(-c3ccc(Cl)cc3)n2)C1` (centres undefined), for which the inhibition was -23.7% (inactive).
Then `O=C(/C=C/Sc1ncn[nH]1)c1ccc(Cl)cc1`, with 100% (active); and `CSCCC(NS(=O)(=O)c1ccc2c(c1)oc(=O)n2C)C(=O)NC1CCCc2ccccc21` (centres undefined), with 3.82% (inactive).
Then `Cc1ccc(S(=O)Cc2ccc(C(=O)N3CCN(C4CCCCC4)CC3)o2)cc1` (centres undefined), with 24.1% (inactive); and `O=C(O)Cc1ccc(NCc2ccccc2Cl)cc1`, with -84.7% (inactive); and `O=C(NCc1cccnc1)c1cc(C2CCCCN2C(=O)CCc2ccccc2)on1` (centres undefined), with -5.2% (inactive).
Then `CC(=O)c1cccc(-c2cnc3c(NC=O)cc(-c4cccc(C(=O)N(C)C)c4)cn23)c1`, with 33.8% (inactive).
Consider `CC(C)[C@H](NC(=O)N1CC(=O)Nc2ccccc21)C(=O)N[C@@H](Cc1c[nH]c2ccccc12)C(=O)O`, for which the inhibition was 14.7% (inactive).
Regarding `COc1ccc(NC(=O)C2Cc3c(-c4cccc(NC(C)=O)c4)ccnc3O2)cc1OC` (centres undefined), the inhibition is 24% (inactive).
`COC(c1ccccc1)(c1ccccc1)C(Oc1nc(C)cc(C)n1)C(=O)O` (centres undefined): the inhibition is 19% (inactive).
Turning to `O=C(CCl)Nc1cccc(CP(=O)(c2ccccc2)c2ccccc2)c1`, the inhibition is 22.4% (inactive).
As to `Cc1ccc(S(=O)(=O)CCC(=O)OCC(=O)N(C)Cc2ccccc2)cc1`, the inhibition was -2.43% (inactive).
Regarding `CCNC(=O)C1(C)CCCN1C(=O)c1ccc(N(C)C)cc1` (centres undefined), the inhibition is -3.48% (inactive).
As for `Cc1cc(NC(=O)CSc2ncc(C(F)(F)F)cc2Cl)no1`, the figure is 5.97% (inactive).
Take `Cc1cccc(-c2nc3ccc(C(=O)NCCN4CCN(C)CC4)cc3nc2-c2cccc(C)c2)c1`: the inhibition was 103% (active).
Regarding `COc1ccc2sc(-c3ccc(S(C)(=O)=O)cc3)c(-c3ccc(C(N)=O)cc3)c2c1`, the inhibition is 3.59% (inactive).
With `CC1(Oc2cccc(F)c2)CCN(Cc2ccccc2OC(F)F)C1` (centres undefined), the inhibition is 2.93% (inactive).
For `OC[C@@H]1CN(Cc2ccc3c(c2)OCO3)C[C@H](n2cnc3c(NCc4ccco4)ncnc32)O1`, the inhibition is -2.19% (inactive).
As for `CCn1c(CC(=O)Nc2ccc(C)cc2)nnc1SCC(=O)Nc1nc(C)cs1`, the figure is -10.4% (inactive); as for `Cc1ccc(-c2ccc(=O)n(CC(=O)NCCCN3CCCCC3)n2)cc1`, 5% (inactive); as for `O=C(CN1C(=O)c2ccccc2S1(=O)=O)N1CCc2ccccc21`, 94.5% (active).
Take `CNC(=O)C1CC(=O)N(c2ccc(OCC(=O)Nc3ccccc3C)cc2)C1` (centres undefined): the inhibition is -61.3% (inactive).
In the case of `COc1cc(NC(=O)c2[nH]cnc2C(N)=O)cc(C(=O)Nc2cccc(C(F)(F)F)c2)c1`, the inhibition was 101% (active).
Regarding `COc1cc(SC)ccc1C(=O)NNC(=O)C1COc2ccccc2O1` (centres undefined), the inhibition was -36.6% (inactive).
For the compound `CCOC(=O)Nc1ccc2c(c1)N(C(=O)CN1CCN3CCCC3C1)c1ccccc1CC2` (centres undefined), the inhibition was 0.5% (inactive).
Then `CC(C)NC(=O)C1(C)CCCCCN1C(=O)c1ccc(-c2ccccc2)cc1` (centres undefined), with -0.82% (inactive); and `CC1CN(C(=O)CCC(=O)NCCCN2CCC(Cc3ccccc3)CC2)c2cc(Cl)ccc2O1` (centres undefined), with 102% (active).
Turning to `C[C@H](NC(=O)CC[C@H]1O[C@@H](n2ccc(=O)[nH]c2=O)[C@H](O)[C@@H]1O)c1cccc2ccccc12`, the inhibition was 6.63% (inactive).
For the compound `CSc1n[nH]c(=S)n1N`, the inhibition was 12.2% (inactive).
For `COCCNC(=O)C1CCCN(Cc2ccccc2Cl)CC1` (centres undefined), the inhibition is 5.2% (inactive).
Then `Cc1cc(-c2n[nH]c(=S)n2/N=C/C(Br)=C/c2ccccc2)n[nH]1`, with 101% (active); and `Fc1cccc(Cc2c(-c3cccc(Cl)c3)nc3ccc(Br)cn23)c1`, with -153% (inactive).
In the case of `O=C(CCl)Nc1ccc(Sc2ccc(NC(=O)CCl)cc2)cc1`, the inhibition was 99.8% (active).
Then `COc1cccc(CN2CCC(C(=O)NC(c3ccc4c(c3)OCO4)c3ccccn3)CC2)c1` (centres undefined), with -0.88% (inactive); and `CCOC(=O)C(=Cc1ccccc1OC)C(=O)OCC`, with 33.3% (inactive).
Turning to `CC1C(C)N(C(=O)CCl)c2ccccc2N1C(=O)CCl` (centres undefined), the inhibition is 99.2% (active).
In the case of `COc1ccccc1-c1nn(Cc2ccccc2)cc1C(=O)N1CCN(c2ncccn2)CC1`, the inhibition is 33.2% (inactive).
Consider `N#CCCN(C(=O)COC(=O)C1CCN(c2ccc(C(F)(F)F)cn2)CC1)c1ccc(F)cc1`, for which the inhibition was -15.9% (inactive).
As for `COc1ccc(CNC(=O)C[C@H]2C[C@H](C(=O)N3CCOCC3)[C@@]3(CCC4CCCC4)c4[nH]c5ccc(Cl)cc5c4CCN3C2=O)cc1OC`, the figure is 56.1% (active); as for `CC(C)c1cccc(C(C)C)c1Nc1cn[nH]c1`, 9.45% (inactive).
As for `Cc1ccc(CNC(=O)c2cccnc2Cl)cc1`, the figure is -0.53% (inactive); as for `CC1CN(Cc2ccccc2)C(=S)NC1=O` (centres undefined), -2.37% (inactive).
Regarding `CCc1nc2c(OCc3ccc(Cl)cc3Cl)cccn2c1N(C)C(=O)C(C)C`, the inhibition was 14.2% (inactive).
For the compound `CCn1cc(CN2CCC(C(=O)Nc3cccc(-c4cccc(Cl)c4)c3)CC2)c(C)n1`, the inhibition was 105% (active).
As for `C=C1C(=O)[C@]23C[C@H]1CCC2[C@@]1(C)C(C[C@@H]3O)[C@](C)(C(=O)O)CC[C@@H]1O` (some centres undefined), the figure is 3.91% (inactive).
Regarding `COc1cccc(CNC(=O)Cc2csc(Nc3nc(=S)[nH]c4ccccc34)n2)c1`, the inhibition is 29.3% (inactive).
Consider `COc1ccc(OC)c(Cc2nnc(CCC(=O)NC3CCCC3)o2)c1`, for which the inhibition was -30.2% (inactive).
On to `COc1ccc(-c2nnc3n2CCCCC3)cc1`, for which the inhibition is 11.4% (inactive).
Then `COc1cc(C(O)c2nc(-c3cnn(C)c3)cs2)ccc1F` (centres undefined), with 9.83% (inactive); and `COC(=O)c1ccc(CN2C(=O)C(Cc3ccccc3)ON=C2c2ncccc2C)o1` (centres undefined), with 3.64% (inactive).
Take `CCCc1cc(=O)[nH]c(SCC(=O)c2c(N)n(CC(C)C)c(=O)n(C)c2=O)n1`: the inhibition is 54.7% (active).
For `O=C(NCC(=O)N1CCN(c2ccccc2F)CC1)c1cccs1`, the inhibition is -57% (inactive).
Regarding `CCCCC1S/C(=N/N=C/c2cccs2)NC1=O` (centres undefined), the inhibition is -0.95% (inactive).
In the case of `CCCC[C@@H]1CN=C(N)N1CCCC`, the inhibition was 6.54% (inactive).
`c1c2c(cc3sc(N4CCCCC4)nc13)OCCO2`: the inhibition was 80.5% (active).
With `C=CC[C@@H](CC(=O)N[C@H](CO)Cc1ccccc1)C(=O)N[C@H](C)COC(=O)[C@@H](CC=C)Cc1ccc(F)cc1`, the inhibition is 12.6% (inactive).
`COc1ccc(S(=O)(=O)N2CCCCC2c2cc(C(=O)NCc3ccc(F)cc3)no2)cc1` (centres undefined): the inhibition is 15.3% (inactive).
Turning to `CCc1ccc2nc(N(CCCN(C)C)C(=O)c3ccc4c(c3)OCCO4)sc2c1`, the inhibition was 76% (active).
As for `Cc1cc(C)nc(SC(C)C(=O)N/N=C/c2cccs2)n1` (centres undefined), the inhibition is 2.36% (inactive).
Take `CCCn1c2ccccc2c2cnn(CC(=O)NCCCN3CCCCC3CC)c(=O)c21` (centres undefined): the inhibition is 17.1% (inactive).
Consider `Cc1cc2c(cc1C)N1C(=O)c3cc4ccccc4cc3NC(=O)C1C(=O)N2` (centres undefined), for which the inhibition was 9.54% (inactive).
As for `CC[C@]12c3[nH]c4ccc(Cl)cc4c3CCN1C(=O)[C@@H](CC(=O)NCCN1CCOCC1)C[C@@H]2C(=O)N1CCN(C(=O)C2CC2)CC1`, the figure is -0.39% (inactive); as for `CCCCc1nc2ccc(F)cc2cc1C`, 6.65% (inactive); as for `CCCCn1c(N)c(N2CCOCC2)c(=O)n(CC(=O)NCCc2ccccc2)c1=O`, 2.61% (inactive).
Then `COc1cc(NC(=O)c2cncc(-c3ccc(C#N)cc3)c2)cc(C(=O)Nc2cccc(C(F)(F)F)c2)c1`, with 22% (inactive) and 56% (active); and `O=c1c([N+](=O)[O-])cccn1Cc1ccc(F)cc1Cl`, with 56.1% (active); and `CC(=O)Nc1cccc(-c2cc3nc(NCc4cccnc4)n(C)c(=O)c3s2)c1`, with -27.3% (inactive).
As for `Cc1nn(-c2ccccc2)c(Cl)c1/C=N/NC(=O)c1nn(C)cc1[N+](=O)[O-]`, the figure is -116% (inactive); as for `O=C(Cc1ccc(-n2c(=O)[nH]c3ccccc3c2=O)cc1)N1CCN(c2cccc(Cl)c2)CC1`, 9.68% (inactive).
As for `CCOCCC(=O)Nc1ccc2c(c1)c(=O)n(C)n2-c1ccc2ccccc2c1`, the inhibition was -14.8% (inactive).
For the compound `c1cc(-c2ccc3[nH]ccc3c2)n2ccnc2c1`, the inhibition is -57.5% (inactive).
On to `Cc1cccc(-c2cnc(C(O)c3cc(C)cc(C)c3)[nH]2)c1` (centres undefined), for which the inhibition is 15.8% (inactive).
As to `COc1ccc2sc(-c3ccccc3OC)c(-c3ccc(OCCN4CCCC4)cc3)c2c1`, the inhibition was 34.9% (inactive).
As to `O=C(Nc1cccc(C(F)(F)F)c1)c1ccc(N2CCNCC2)c([N+](=O)[O-])c1`, the inhibition is 22.1% (inactive).
Regarding `Cn1c(NCc2cccnc2)nc2cc(-c3ccc(F)cc3)sc2c1=O`, the inhibition was -200% (inactive).
With `CCOc1ccc2[nH]c(=O)c(CN(CCCO)S(=O)(=O)c3ccc(F)cc3)cc2c1`, the inhibition was 12.7% (inactive).
On to `CC(=O)Nc1cccc(-c2ccnc3c2CC(C)(C(=O)NCc2ccccc2)O3)c1` (centres undefined), for which the inhibition was -22.6% (inactive).
Consider `CCN(CC)C(=O)CC(c1ccc2c(c1)OCO2)c1c(OC)cc(OC)c2c(-c3ccccc3)cc(=O)oc12` (centres undefined), for which the inhibition is 7.97% (inactive).
